Data: PubChem BioAssay (NCATS)
Results filed as inconclusive are left out. The source made the active and inactive calls. Unless noted, calls follow the shape of the dose curve; as a rule, active = well fitted curve in the direction sought with a large enough effect; inconclusive = small, poorly fitted or top-dose-only effect, or another doubt; inactive = no such curve, though single readings can be large; an effect the other way counts as inactive or inconclusive.

Assays:
[1] = target: Nuclear receptor subfamily 1 group I member 3 (Homo sapiens) (UniProt Q14994); assay: qHTS for Constitutive Androstane Receptor (CAR) Agonist screened against the NCATS CANVASS Library (AID 1347373)
Chain of Nuclear receptor subfamily 1 group I member 3 (Homo sapiens) (Q14994 whole entry, looked up): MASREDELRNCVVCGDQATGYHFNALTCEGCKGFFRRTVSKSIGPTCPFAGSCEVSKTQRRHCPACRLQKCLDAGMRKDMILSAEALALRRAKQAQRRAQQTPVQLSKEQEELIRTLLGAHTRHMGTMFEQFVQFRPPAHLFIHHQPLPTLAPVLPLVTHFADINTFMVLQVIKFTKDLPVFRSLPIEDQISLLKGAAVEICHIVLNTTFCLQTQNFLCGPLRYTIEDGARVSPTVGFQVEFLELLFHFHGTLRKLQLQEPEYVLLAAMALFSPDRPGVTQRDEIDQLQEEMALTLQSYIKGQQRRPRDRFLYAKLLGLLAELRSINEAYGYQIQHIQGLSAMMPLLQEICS
Method in brief: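 Cells were plated and allowed to attach for 4hr, then dosed with compound in an 11-point series alongside 1.5uM PK11195. After 24hr at 37C, viability was measured fluorometrically and CAR-driven CYP2B6 reporter luminescence was recorded.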

[2] = qHTS for Hypoxia signaling pathway (HIF-1) antagonists against the NCATS CANVASS Library (AID 1347374)
Method in brief: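 Antagonism scored as loss of CoCl2-driven (60 uM stock added) HRE beta-lactamase signal, read by CCF4 FRET at 460/530 nm. Compounds were tested in an 11-point series on ME-180 reporter cells for 17 hrs at 37C, with parallel CellTiter-Glo cytotoxicity.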

[3] = qHTS for Hypoxia signaling pathway (HIF-1) agonists against the NCATS CANVASS Library (AID 1347375)
Method in brief: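 Cells plated and rested 5 h, compounds pinned in DMSO across 11 concentrations, incubated 17 h at 37C, loaded with CCF4-AM for 2 h, fluorescence read at 460 and 530 nm, then CellTiter-Glo luminescence measured for viability and normalization.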

[4] = 10-beta competent E. coli microbial cell viability qHTS against the NCATS CANVASS Library (AID 1347376)
Method in brief: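 Bacterial suspension diluted to 0.2 OD was dosed with compounds, 11-point series, then held overnight at 37C. BacTiter-Glo reagent was added, and after 20 min at room temperature ATP-dependent luminescence was measured.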

[5] = DH5-alpha competent E. coli microbial cell viability qHTS against the NCATS CANVASS Library (AID 1347377)
Method in brief: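 Bacteria were dispensed at 0.2 OD, then compounds were pin-transferred. Plates were incubated overnight at 37C, after which BacTiter-Glo was added and luminescence measured 20 min later.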

[6] = qHTS for H2AX Agonists against the NCATS CANVASS Library (AID 1347378)
Method in brief: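 Following overnight seeding, CHO-K1 cells are incubated with a concentration series of compound for 3 hr at 37C (final DMSO 0.76%). Cells are then lysed, detection antibodies added, and emission ratio 665/620 nm recorded after 24 hr at room temperature.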

[7] = qHTS for Inflammasome Signaling Inhibitors: IL-1-beta AlphaLISA screen against the NCATS CANVASS Library (AID 1347379)
Method in brief: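 Secreted IL-1B from human THP-1 cells quantified by AlphaLISA 16 hr after compound addition (final up to 57.5 uM). A 1 hr compound pretreatment preceded inflammasome activation with 250 ng/mL LPS plus 1.25 mM ATP (final).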

[8] = qHTS for Antimalaria activity screened against the NCATS CANVASS Library (AID 1347380)
Method in brief: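 Compounds are titrated over 11 concentrations onto Dd2 parasite cultures (0.3% parasitemia, 2.5% hematocrit). Growth over 72 h at 37C in low oxygen is measured as SYBR Green DNA fluorescence after lysis.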

[9] = Inflammasome Signaling qHTS Counterscreen: IL-1-beta AlphaLISA counterscreen against the NCATS CANVASS Library (AID 1347381)
Method in brief: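 Purified IL-1-beta (4 pg/well) + compound, 11-pt conc. series; acceptor beads 6 ug/mL + biotin-Ab 0.6 nM final, 1 h RT; SA-donor 24 ug/ml final, 30 min dark RT; read ex 680/em 615.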

[10] = Cytotoxicity qHTS for assessment of Hepg2 cells membrane integrity screened against the NCATS CANVASS Library (AID 1347387)
Method in brief: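 Cells were seeded at 2000 per well and left overnight to attach. Compounds were pin-transferred to give 0.59 nM - 46 uM in an 11-point series and incubated 5 hr at 37C. CytoTox-ONE reagent was added and, after 10 min at room temperature, fluorescence (ex 560, em 590 nm) was read.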

[11] = qHTS assay for small molecule disruptors of mitochondrial membrane potential screened against the NCATS CANVASS Library (AID 1347389)
Method in brief: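 Mitochondrial depolarization in HepG2 cells is scored as a falling aggregate-to-monomer fluorescence ratio after 1 hr compound exposure and 30 min staining with Mito-MPS dye at 37C, each compound tested as an 11-point titration.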

[12] = Secretion counterscreen for inhibitors of the SERCaMP assay screened against the NCATS CANVASS Library (AID 1347390)
Method in brief: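 Counterscreen identifying compounds that disrupt secretion, using SH-SY5Y cells with a constitutively secreted Gaussia luciferase reporter. A 20 h compound exposure (top 77 uM) precedes luminescent detection with coelenterazine.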

[13] = qHTS for activators of Nrf2/ARE signaling pathway screened against the NCATS CANVASS Library (AID 1347391)
Method in brief: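 Beta-lactamase reporter signal, read as 460 and 530 nm emission under 405 nm excitation after 2 h CCF4 loading, reflected ARE activation in HepG2 cells treated 16 h with an 11-point series.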

[14] = qHTS for activators of dead-cell proteases activity screened against the NCATS CANVASS Library (AID 1347392)
Method in brief: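 Luminescent dead-cell protease readout (AAF-aminoluciferin, 15 min, room temperature) after 5 h compound treatment of HepG2 cells (2000/well, pre-attached 18 h). Eleven concentrations.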

[15] = qHTS for inhibitors of ER calcium dysfunction: SERCaMP assay screened against the NCATS CANVASS Library (AID 1347393)
Method in brief: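 Thapsigargin-induced ER calcium depletion drives GLuc-SERCaMP secretion from SH-SY5Y cells; compounds given 16 h beforehand were scored by lowered coelenterazine luminescence after 4 h challenge.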

[16] = Vero-766 cells viability qHTS against the NCATS CANVASS Library: Counterscreen for Zika virus inhibition assay (AID 1347394)
Method in brief: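 This cytotoxicity counterscreen uses African green monkey Vero 766 cells in the absence of Zika virus. Compounds are incubated with cells for 72 h, and ATP-based luminescence reports viability.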

[17] = qHTS for inhibitors of Wild type Zika virus screened against the NCATS CANVASS Library (AID 1347396)
Method in brief: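 Using ATP-based luminescence (CellTiter Glo), this screen scores rescue of Vero 766 cells from wild-type Zika killing at 72 h post-infection. Compounds are tested in a concentration series.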

[18] = Viability qHTS for inhibitors of the SERCaMP assay screened against the NCATS CANVASS Library (AID 1347400)
Method in brief: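 Seed SH-SY5Y-GLuc SERCaMP MJH297 cells at 1000 per well, incubate 4 h, add compounds across an 11-point range, incubate 48 h at 37C, then add CellTiter-Glo and read luminescence.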

[19] = Redox Reaction Profiling qHTS: Assay Interference Panel against the NCATS CANVASS Library (AID 1347401)
Method in brief: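 Redox-cycling liability assessed as DTT-driven conversion of resazurin (5 uM, with 200 uM DTT, HEPES pH 7.3) to fluorescent resorufin. Fluorescence at 525/598 nm measured initially and after 15 min dark incubation.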

[20] = qHTS for inhibitors of Rabies Virus screened against the NCATS CANVASS Library (AID 1347402; calls by dose curve)

Measured: outcome

CN(C)CCc1c[nH]c2ccccc12
inactive: all assays above
